In PubChem BioAssay AID1159580 (chemical genetic matrix, 2015):
Values joined by “and” are separate entries in the source; they are usually repeats but may differ in a detail not shown here. Equal values may be shown once. The campaign covered roughly 5,500 compounds. About 2,000 (36%) were called active. Inconclusive results (about 18%) are left out. No stated cut-off is given here; in the data, active means normalized growth mostly below about 0.91 (no sharp cut-off); inconclusive means no clear call, values can overlap the other calls; inactive means mostly above about 0.92. The list shows a part of the results.

Experiment: chemical genetic growth profiling, strain panel (AID 1159580);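 further: tested at 20 µM; growth read once vehicle control cultures reached saturation at 30 °C; 1 = growth at the plate median or of vehicle wells; lower values mean less growth of the strain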
Settings: S. cerevisiae deletion strains, growth OD

Measured: normalized growth

Cn1c(=O)[nH]c(=O)c2[nH]cnc21
inactive: locus YAL013W, strain DEP1, hits give low values 0.993 | locus YAL021C, strain ccr4, hits give low values 0.997 | locus YAL026C, strain drs2, hits give low values 0.989 | locus YAL030W, strain snc1, hits give low values 0.995 | locus YBL061C, strain skt5, hits give low values 1.01 | locus YBR009C, strain hhf1, hits give low values 0.999 | locus YBR021W, strain FUR4, hits give low values 0.991 | locus YBR023C, strain chs3, hits give low values 0.985 | locus YBR171W, strain sec66, hits give low values 0.982 | locus YBR229C, strain ROT2, hits give low values 0.987 | locus YBR231C, strain swc5, hits give low values 0.993 | locus YBR279W, strain paf1, hits give low values 0.988 | locus YCL011C, strain gbp2, hits give low values 1 | locus YCL016C, strain dcc1, hits give low values 0.987 | locus YCL029C, strain bik1, hits give low values 0.971 | locus YCL061C, strain MRC1, hits give low values 0.981 | locus YCL069W, strain vba3, hits give low values 0.999 | locus YCR088W, strain abp1, hits give low values 0.988 | locus YDL005C, strain med2, hits give low values 0.966 | locus YDL035C, strain GPR1, hits give low values 1 | locus YDL040C, strain nat1, hits give low values 0.99 | locus YDL074C, strain BRE1, hits give low values 1.01 | locus YDL101C, strain DUN1, hits give low values 0.984 | locus YDL134C, strain PPH21, hits give low values 0.999 | locus YDL185W, strain tfp1, hits give low values 0.955 | locus YDL192W, strain arf1, hits give low values 0.981 | locus YDR001C, strain nth1, hits give low values 0.996 | locus YDR069C, strain doa4, hits give low values 0.971 | locus YDR101C, strain arx1, hits give low values 0.981 | locus YDR137W, strain rgp1, hits give low values 0.979 | locus YDR150W, strain NUM1, hits give low values 0.994 | locus YDR159W, strain sac3, hits give low values 0.956 | locus YDR162C, strain NBP2, hits give low values 0.988 | locus YDR195W, strain ref2 1 | locus YDR297W, strain sur2, hits give low values 1 | locus YDR318W, strain mcm21, hits give low values 0.98 | locus YDR334W, strain swr1, hits give low values 1.01 | locus YDR335W, strain msn5, hits give low values 0.997 | locus YDR388W, hits give low values 0.966 | locus YDR392W, strain spt3, hits give low values 0.941 | locus YDR502C, strain sam2, hits give low values 0.982 | locus YEL003W, strain gim4, hits give low values 1 | locus YEL037C, strain rad23, hits give low values 1 | locus YEL061C, strain CIN8 (second series), hits give low values 0.999 | locus YEL061C, strain CIN8, hits give low values 0.994 | locus YER015W, strain faa2, hits give low values 0.996 | locus YER016W, strain bim1, hits give low values 1.01 | locus YER110C, hits give low values 0.969 | locus YER111C, strain swi4, hits give low values 1 | locus YER155C, strain BEM2 (second series), hits give low values 0.981 | locus YER155C, strain BEM2, hits give low values 0.989 | locus YER167W, strain BCK2, hits give low values 0.975 | locus YFR010W, strain ubp6, hits give low values 1 | locus YGL078C, strain dbp3, hits give low values 0.969 | locus YGL086W, strain mad1, hits give low values 0.977 | locus YGL167C, strain pmr1, hits give low values 1 | locus YGL173C, strain kem1, hits give low values 0.991 | locus YGL227W, strain vid30, hits give low values 0.999 | locus YGL240W, strain doc1, hits give low values 0.969 | locus YGL248W, strain PDE1, hits give low values 0.983 | locus YGL253W, strain hxk2, hits give low values 0.975 | locus YGR078C, strain PAC10, hits give low values 0.996 | locus YGR135W, strain pre9, hits give low values 0.977 | locus YGR229C, strain SMI1, hits give low values 0.993 | locus YGR252W, strain gcn5, hits give low values 1.06 | locus YHR013C, strain ard1, hits give low values 0.975 | locus YHR027C, strain rpn1, hits give low values 0.983 | locus YHR030C, strain SLT2, hits give low values 0.981 and 0.987 | locus YHR079C, strain IRE1 (second series), hits give low values 0.97 | locus YHR079C, strain IRE1, hits give low values 0.984 | locus YHR094C, strain hxt1, hits give low values 0.977 | locus YHR129C, strain ARP1, hits give low values 0.994 | locus YHR142W, strain chs7, hits give low values 1 | locus YHR200W, strain rpn10, hits give low values 0.968 | locus YIL066C, strain RNR3, hits give low values 0.988 | locus YIL073C, strain SPO22, hits give low values 0.935 | locus YIL125W, strain kgd1, hits give low values 0.971 | locus YIR030C, strain dcg1, hits give low values 0.967 | locus YJL092W, strain hpr5, hits give low values 0.996 | locus YJL095W, strain BCK1 (second series), hits give low values 0.999 | locus YJL095W, strain BCK1, hits give low values 0.977 and 0.976 | locus YJL115W, strain asf1, hits give low values 0.973 | locus YJL129C, strain trk1, hits give low values 0.968 | locus YJL134W, strain LCB3, hits give low values 0.987 | locus YJL154C, strain vps35, hits give low values 0.998 | locus YJL164C, strain tpk1, hits give low values 1.01 | locus YJL166W, strain qcr8, hits give low values 1 | locus YJL168C, strain set2, hits give low values 0.973 | locus YJL187C, strain SWE1 (second series), hits give low values 0.987 | locus YJR043C, strain POL32, hits give low values 1 | locus YJR066W, strain TOR1, hits give low values 0.911
